Here are results for 19 compounds from PubChem BioAssay (NCI).

Among the test systems are SR leukemia; RPMI-8226 leukemia; OVCAR-8 ovarian; OVCAR-5 ovarian; OVCAR-4 ovarian; SK-OV-3 ovarian; IGROV1 ovarian; HS 578T breast; NCI/ADR-RES ovarian.
What all share (experiment): NCI-60 one-dose screen, 48 h (100 = growth as untreated, 0 = no growth, -100 = all killed)
Common to all, as to conditions: 10 µM unless noted

The panel holds about 83,000 compounds, 20% with a hit somewhere; the sample as a whole holds those more often.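 Interpretation: 100, growth as untreated; towards 0, rising growth inhibition; 0, no net growth; 0 to -100, cell death. Compounds scoring below 10 were considered active.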 A number with no mark means an inactive call. Calls of active or inactive are those of the source.

Regarding `Clc1ccc2[nH]cc(-c3nn4cc(-c5ccncc5)nc4s3)c2c1`, the growth with SR leukemia is 28.8%; in the test with RPMI-8226 leukemia it was 53.2%; in the test on OVCAR-8 ovarian it was 10.6%; in the test with OVCAR-5 ovarian it was 98.8%; in the test with OVCAR-4 ovarian, 43.2%; with SK-OV-3 ovarian, 15.4%. For the same compound, the growth was 44.6% in the test on IGROV1 ovarian, 31.2% in the test on HS 578T breast and 2.69% (active) in the test with NCI/ADR-RES ovarian.
On to `O=C(CCl)Nc1ccc(NC(=O)c2cc(Cl)ccc2O)c(Cl)c1`, for which the growth with SR leukemia was 21.3%; in the test on RPMI-8226 leukemia it was 49.8%; with OVCAR-8 ovarian, 48.6%; in the test on OVCAR-5 ovarian, 121%; in the test on OVCAR-4 ovarian, 83%; in the test with SK-OV-3 ovarian, 90.9%. Moreover, the results for the growth in the test on IGROV1 ovarian, in the test with HS 578T breast and with NCI/ADR-RES ovarian were -45.3% (active), 86.9% and 56.7%, respectively.
As to `C/C(=C(/C)C1CC1CCNC1CCC(NC(=O)OC(C)(C)C)CC1)c1ccccc1` (centres undefined), the growth is -25.5% (active) with SR leukemia; 2.74% (active) in the test with RPMI-8226 leukemia; 81.6% in the test on OVCAR-8 ovarian; 84.4% in the test on OVCAR-5 ovarian; 78.5% with OVCAR-4 ovarian; 88.8% in the test on SK-OV-3 ovarian. The growth in the test with IGROV1 ovarian is 72.1%; in the test on HS 578T breast, 84.1%; in the test on NCI/ADR-RES ovarian, 75.7%.
Regarding `CN(C)CCNc1ccc2ncc(C#Cc3cncc(C(=O)Nc4ccc(CN5CCN(C)CC5)c(C(F)(F)F)c4)c3)n2n1`, the growth is 0.232% (active) in the test on SR leukemia; -11.2% (active) in the test with RPMI-8226 leukemia; 1.03% (active) with OVCAR-8 ovarian; 11.4% in the test with OVCAR-5 ovarian; -10.1% (active) in the test with OVCAR-4 ovarian; 45.1% in the test with SK-OV-3 ovarian. Also, the growth in the test on IGROV1 ovarian was 0.103% (active); in the test on HS 578T breast, -16.1% (active); in the test with NCI/ADR-RES ovarian it was 76%.
Consider `Cc1[nH]c(C(=O)Nc2ccc(S(=O)(=O)N3CCCCC3)cc2OCCOCCOCCOCCOCCOCCOCCOCCOCCOc2cc(S(=O)(=O)N3CCCCC3)ccc2NC(=O)c2[nH]c(C)c3c2CCCCC3=O)c2c1C(=O)CCCC2`, for which the growth was 10.9% in the test on SR leukemia; 10.6% with RPMI-8226 leukemia; 13.6% in the test on OVCAR-8 ovarian; 48.6% in the test with OVCAR-5 ovarian; 12.5% with OVCAR-4 ovarian; -42.5% (active) with SK-OV-3 ovarian. Also, the growth was 6.25% (active) with IGROV1 ovarian, -17% (active) with HS 578T breast and 85.3% in the test on NCI/ADR-RES ovarian.
`CCN1CCN(c2ccc(NC(=O)Nc3ccc4c(ccn4-c4ccnc(C(=O)NC)c4)c3)cc2C(F)(F)F)CC1`: the growth in the test with SR leukemia was -2.78% (active); in the test with RPMI-8226 leukemia, 8.67% (active); with OVCAR-8 ovarian, 98.4%; with OVCAR-5 ovarian, 89%; in the test on OVCAR-4 ovarian it was 87%; in the test on SK-OV-3 ovarian, 80.6%. The results for the growth with IGROV1 ovarian, with HS 578T breast and in the test on NCI/ADR-RES ovarian were 79.3%, 34.6% and 86.5%, respectively.
Regarding `NC(=O)c1ncn2c(=O)n(CCF)nnc12`, the growth is 35.3% in the test on SR leukemia; 44% in the test with RPMI-8226 leukemia; 38.3% with OVCAR-8 ovarian; 85.1% with OVCAR-5 ovarian; 58% with OVCAR-4 ovarian; 17.3% in the test with SK-OV-3 ovarian. The growth with IGROV1 ovarian is 70.3%; in the test on HS 578T breast, 103%; in the test with NCI/ADR-RES ovarian it was 50.6%.
For `Nn1c(=O)n(-c2cccc(C(F)(F)F)c2)c(=O)c2cc(-c3ccc(F)cc3F)ccc21`, the growth in the test on SR leukemia is 6.24% (active); in the test with RPMI-8226 leukemia, -19.1% (active); in the test on OVCAR-8 ovarian, 9.99% (active); in the test with OVCAR-5 ovarian, 47.2%; with OVCAR-4 ovarian, 28.8%; with SK-OV-3 ovarian, -8.64% (active). For the same compound, the figures for the growth with IGROV1 ovarian, with HS 578T breast and with NCI/ADR-RES ovarian were 20.9%, 0.556% (active) and 2.58% (active), respectively.
For the compound `Fc1cccc(Cl)c1/C=N/Nc1nc(N/N=C/c2c(F)cccc2Cl)nc(N2CCCCC2)n1`, the growth with SR leukemia was 16.1%; with RPMI-8226 leukemia it was 3.27% (active); with OVCAR-8 ovarian, 25.8%; with OVCAR-5 ovarian, 27.8%; in the test with OVCAR-4 ovarian, 21%; in the test with SK-OV-3 ovarian, 39.1%. For the same compound, the results for the growth with IGROV1 ovarian, in the test with HS 578T breast and in the test on NCI/ADR-RES ovarian were 17.7%, 33.3% and 15.2%, respectively.
For the compound `CCc1cc(OC(=O)N2CCN(CCC(C)(COC(C)(C)C)COC(C)(C)C)CC2)ccc1Nc1cc(-c2ccc(-n3cccn3)cc2)[nH]n1`, the growth with SR leukemia is 37.9%; in the test on RPMI-8226 leukemia it was 60.5%; with OVCAR-8 ovarian it was 84.3%; in the test on OVCAR-5 ovarian, 89.1%; in the test on OVCAR-4 ovarian, 60.8%; in the test with SK-OV-3 ovarian, 105%. Also, the growth in the test on IGROV1 ovarian was 67%; with HS 578T breast, 68.2%; in the test on NCI/ADR-RES ovarian, 74.5%.
In the case of `Cc1ccc(OCc2occc2C(=O)N2CCOCC2)cc1`, the growth is 104% in the test with SR leukemia; 97.7% with RPMI-8226 leukemia; 113% with OVCAR-8 ovarian; 102% with OVCAR-5 ovarian; 103% in the test with OVCAR-4 ovarian; 109% in the test with SK-OV-3 ovarian. The results for the growth in the test with IGROV1 ovarian, in the test with HS 578T breast and in the test on NCI/ADR-RES ovarian were 104%, 104% and 107%, respectively.
As for `COc1cc(/C=C2/C(=O)Nc3ccc(Cl)cc32)ccc1OCc1ccc(Cl)cc1`, the growth in the test on SR leukemia is 41.9%; with RPMI-8226 leukemia, 100%; with OVCAR-8 ovarian it was 91.2%; in the test on OVCAR-5 ovarian it was 96.7%; in the test on OVCAR-4 ovarian, 20.3%; in the test on SK-OV-3 ovarian, 110%. Further, the growth in the test with IGROV1 ovarian is 77.3%; in the test with HS 578T breast, 94.1%; with NCI/ADR-RES ovarian, 88.3%.
Consider `COc1ccccc1/C=C/C(=O)c1nnn(-c2ccc(F)cc2)c1C`, for which the growth in the test with SR leukemia is 13.2%; in the test on RPMI-8226 leukemia it was 20.9%; in the test on OVCAR-8 ovarian, 44.9%; in the test on OVCAR-5 ovarian, 89.5%; with OVCAR-4 ovarian it was 59.2%; in the test with SK-OV-3 ovarian, 95.8%. The growth in the test on IGROV1 ovarian is 45.6%; in the test with HS 578T breast, 78.3%; in the test with NCI/ADR-RES ovarian, 34.3%.
`CCc1cccc2c3c(sc12)C(c1ccc(F)cc1)C(C#N)=C(/N=C/c1ccc(Cl)cc1)O3` (centres undefined): the growth was 18.8% in the test on SR leukemia; 21.5% with RPMI-8226 leukemia; 13.6% in the test with OVCAR-8 ovarian; 29.1% with OVCAR-5 ovarian; 80.6% in the test on OVCAR-4 ovarian; 42.6% in the test on SK-OV-3 ovarian. Also, the growth with IGROV1 ovarian is 29.9%; in the test with NCI/ADR-RES ovarian, 7.87% (active).
With `CN(C)CC(=O)Nc1nc(-c2cccc(NS(=O)(=O)c3cccc4c(N(C)C)cccc34)c2)cs1`, the growth with SR leukemia is 74.9%; in the test on RPMI-8226 leukemia, 60.6%; in the test on OVCAR-8 ovarian, 82.6%; in the test with OVCAR-5 ovarian it was 105%; in the test on OVCAR-4 ovarian, 87.1%; in the test with SK-OV-3 ovarian, 107%. The values for the growth in the test with IGROV1 ovarian and in the test on NCI/ADR-RES ovarian were 90.7% and 76.8%, respectively.
`COc1ccc2c(c1)c(/C=N/Nc1ccnc3cc(Cl)ccc13)cn2C`: the growth in the test with SR leukemia was -22.6% (active); in the test on RPMI-8226 leukemia, -43% (active); with OVCAR-8 ovarian it was -66.8% (active); with OVCAR-5 ovarian it was -87.3% (active); in the test on OVCAR-4 ovarian, -76.7% (active); in the test with SK-OV-3 ovarian, -89.2% (active). The growth in the test on IGROV1 ovarian is -82% (active); in the test on HS 578T breast, -53.1% (active); in the test with NCI/ADR-RES ovarian it was -71.1% (active).
Take `C#Cc1nc(C(=O)NCCCCCCC(=O)NO)cs1`: the growth was 0.171% (active) with SR leukemia; -10.1% (active) in the test on RPMI-8226 leukemia; 15.8% in the test on OVCAR-8 ovarian; 10.2% in the test with OVCAR-5 ovarian; 25.8% in the test with OVCAR-4 ovarian; 29.2% in the test on SK-OV-3 ovarian. Moreover, the figures for the growth in the test on IGROV1 ovarian, in the test with HS 578T breast and with NCI/ADR-RES ovarian were -72.6% (active), -3.14% (active) and 2.01% (active), respectively.
Turning to `CC(=O)/C(N=Nc1ccc2oc(=O)ccc2c1)=C(\C)O`, the growth with SR leukemia is 9.76% (active); in the test on RPMI-8226 leukemia, 12.3%; with OVCAR-8 ovarian it was 25.1%; in the test on OVCAR-5 ovarian, 50.8%; in the test on OVCAR-4 ovarian, 50%; with SK-OV-3 ovarian it was 37.1%. The growth in the test with IGROV1 ovarian is 32.4%; in the test on HS 578T breast, 63.1%; in the test on NCI/ADR-RES ovarian, 13.3%.
Turning to `Cc1ccsc1[C@H]1c2[nH]c3ccccc3c2C[C@H]2C(=O)N(CCCCCCC(=O)NO)CC(=O)N12`, the growth with SR leukemia is 42%; in the test with RPMI-8226 leukemia it was 58.8%; in the test on OVCAR-8 ovarian, 79.2%; with OVCAR-5 ovarian it was 73.7%; in the test with OVCAR-4 ovarian it was 106%; in the test on SK-OV-3 ovarian, 105%. The growth was 87.4% in the test with IGROV1 ovarian, 85.4% in the test on HS 578T breast and 95.9% in the test with NCI/ADR-RES ovarian.
